# TGFb SMAD3 inh: inhibitors of TGF-b signaling; HepG2 CAGA-GFP TGF-b/SMAD3 reporter, GFP fluorescence, 18 h; TGF-beta stimulated, 500 pg/mL final; Potency, µM (titrated, usually from 46.1 µM), without a hit: at the top dose activity, negative = inhibition, actives largely listed as inhibitors; AID 588855; 410,000 tested, 1.2% active; note: % is set by controls: 0 for no effect and ±100 for the full control effect; nearly all actives have a fitted effect of over 65% in size
#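 Inhibition was scored as loss of TGF-beta-induced (500 pg/mL final, 18 hours, 37 degrees C) GFP in HEPG2 cells carrying a CAGA-GFP reporter, in DMEM with 1% FBS. Well GFP was summed per cell; Activity was normalised to unstimulated and stimulated DMSO wells, then concentration-response fitting.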
# ATXN2 expr inh: inhibitors of ATXN2 expression; HEK-293 ATXN2-luciferase reporter, luminescence, 24 h; Potency, µM (titrated, usually from 57 µM), for the others: at the top dose activity change, negative = inhibition, actives largely listed as inhibitors; 360,000 tested, 0.72% active; note: % is set by controls: 0 for no effect and ±100 for the full control effect; nearly all actives have a fitted effect of over 55% in size
#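 qHTS (up to 57 uM final) was run with 24 h compound exposure of reporter cells at 37 °C. Each well was multiplexed: SteadyGlo luminescence measured ATXN2-luciferase expression after a fluorogenic Gly-Phe-AFC viability readout (25 uM final).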
# HepG2 tox: kills HepG2 cells in TGF-b inhibitor counter-screen | 410,000 tested, 0.76% active | Potency, µM (top dose mostly 46.1 µM), inactives show at the top dose activity change, negative = cytotoxicity, usual class: cytotoxic | HepG2 CAGA-GFP viability, ATP luminescence, 18 h
#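 CellTiter-Glo luminescence gave cytotoxicity after 18 hours at 37 degrees C. The cells were HepG2 CAGA-GFP in 1% FBS DMEM, stimulated with 500 pg/mL TGF-beta after compound addition. %Activity was normalised to no-cell wells (complete cell-killing) and DMSO (no toxicity), and curves were fitted and classified.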
# S2 tox: cell viability loss in ATXN counter-screen. S2 cells (HEK-293 line with an ATXN2-luciferase reporter) viability, CellTiter-Fluor protease fluorescence, 24 h. Potency, µM (highest dose often 56.7 µM), actives largely listed as cytotoxic. 400,000 tested, 0.49% active; note: nearly all actives have a fitted effect of over 40% in size
# RORg inh: blocks mouse ROR gamma transcriptional activity. Drosophila S2 Gal4-RORgamma UAS-luciferase reporter, 20 h. P51450. Potency, µM (titrated, usually from 53.6 µM), for the others: top-dose activity change, negative = inhibition, actives largely listed as inhibitors. 310,000 tested, 5.4% active; note: % is set by controls: 0 for no effect and ±100 for the full control effect; nearly all actives have a fitted effect of over 60% in size
# Target sequence (P51450 whole entry, looked up, the tested form may be a part): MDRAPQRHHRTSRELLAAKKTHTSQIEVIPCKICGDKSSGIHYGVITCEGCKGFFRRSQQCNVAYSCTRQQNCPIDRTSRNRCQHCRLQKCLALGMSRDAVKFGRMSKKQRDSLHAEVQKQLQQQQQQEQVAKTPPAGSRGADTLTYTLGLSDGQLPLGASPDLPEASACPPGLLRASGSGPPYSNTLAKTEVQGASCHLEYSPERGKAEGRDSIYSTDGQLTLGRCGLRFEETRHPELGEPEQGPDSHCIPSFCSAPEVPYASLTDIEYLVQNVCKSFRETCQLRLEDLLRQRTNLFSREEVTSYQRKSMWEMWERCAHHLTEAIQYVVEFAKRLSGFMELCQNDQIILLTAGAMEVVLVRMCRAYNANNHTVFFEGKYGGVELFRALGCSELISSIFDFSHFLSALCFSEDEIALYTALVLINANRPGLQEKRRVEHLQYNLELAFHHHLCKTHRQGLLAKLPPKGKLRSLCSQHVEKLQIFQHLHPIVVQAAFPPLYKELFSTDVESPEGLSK
#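 Drosophila S2 cells stably expressing Gal4-DBD/mouse RORγ fusion under metallothionein promoter plus UAS-luciferase; compound 1 h, then 700 uM CuSO4 induction for 20 h at ambient temperature; inhibition read as reduced luminescence.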
# VP16 counter: Gal4-VP16 reporter inhibition counter-screen | AID 2546 | 310,000 tested, 3.5% active | Drosophila S2 Gal4-VP16 UAS-luciferase, luminescence, 20 h | Potency, µM (series often up to 53.6 µM), without a hit: at the highest dose activity, negative = inhibition, usual class: inhibitors;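 note: Gal4-VP16 expression switched on by copper sulfate through the metallothionein promoter; % is set by controls: 0 for no effect and ±100 for the full control effect; nearly all actives have a fitted effect of over 50% in size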
# Starred values were filed as active, the others as inactive; i = inactive; u = inconclusive; x = not tested or not shown; [ ] = remark or other dose. A selection: hits, their analogues and other compounds. The true share with any hit is near 6.3%. Calls come from the whole dose curve; as a rule, active = well fitted curve in the direction sought with a large enough effect; inconclusive = small, poorly fitted or top-dose-only effect, or another doubt; inactive = no such curve, though single readings can be large; an effect the other way counts as inactive or inconclusive. Potency is the fitted concentration of half-maximal effect.
SMILES,TGFb SMAD3 inh,ATXN2 expr inh,HepG2 tox,S2 tox,RORg inh,VP16 counter
COc1cc(/C=C2/C(=O)c3cccc([N+](=O)[O-])c3C2=O)c(Br)cc1O,u,22µM*,-33%,x,u,35µM*
Cc1ccc2nc(NC(=O)c3cccc(-c4cc5ccccc5oc4=O)c3)sc2c1,-10%,u,-13%,u,u,-8%
NS(=O)(=O)c1ccc(-c2ccc(/C=N/Nc3ccc(C(=O)O)cc3)o2)cc1,-7%,66%,0%,i,10µM*,-2%
CCc1ccc2oc(-c3cc(N=Cc4cccc(OC)c4O)ccc3O)nc2c1,-3%,-38%,-17%,u,11µM*,u
CC(C)c1ccccc1NC(=S)NC1CCN(Cc2ccccc2)CC1,-5%,-12%,-9%,i,14µM*,16µM*
C=Cc1ccc(Cn2c(C(=O)O)c(CNCc3cccs3)c3ccc(C)cc32)cc1,u,u,13µM*,x,x,x
Cc1ccc(CC(=O)N/N=C/c2ccc(OC(=O)c3ccc([N+](=O)[O-])cc3)cc2)cc1,-2%,4%,2%,i,-1%,11%
COc1ccc(-c2nc(S(=O)(=O)c3ccc(Cl)cc3)c(N3CCCCCC3)o2)cc1,x,x,-9%,x,x,x
CCc1cccc(NC(=O)COC(=O)c2ccccc2OCc2ccccc2Br)c1,u,x,-12%,x,x,x
COc1ccc(N2CCN(C(=O)CC(C)S(=O)(=O)c3ccc4c(c3)NC(=O)CO4)CC2)cc1 (configuration not stated),-19%,-25%,-18%,i,u,-27%
CCOc1ccc(CNS(=O)(=O)c2cc(-c3cc(C)no3)ccc2C)cc1OC,u,x,-22%,x,x,x
Cc1noc(C)c1-c1ccc2ncnc(NCc3ccco3)c2c1,x,x,x,x,-1%,-8%
CC/C(O)=C(/C#N)c1nnc2n1CCCCC2,-4%,-7%,-2%,i,20µM*,u
Cc1ccc2occ(-c3cc(-c4ccc(Cl)cc4)nc4c3COc3ccccc3-4)c(=O)c2c1,6%,11%,-3%,i,x,x
COC(=O)/C(=C/c1c[nH]c2ccccc12)[N+](=O)[O-],1%,-32%,-19%,u,u,20µM*
COc1ccccc1N(CC(=O)NC1CCCC1)C(=O)c1oc(C(C)(C)C)cc1C,u,u,-28%,i,13µM*,-2%
CCC(C(=O)Nc1cccnc1)c1ccccc1 (configuration not stated),4%,x,1%,i,x,x
c1ccc(CCNc2nc(-c3ccccc3)cs2)cc1,x,226%,x,i,x,x
COc1ccc(-n2nc(C(=O)NCCc3cccc(C)c3)c3c4ccccc4n(C)c3c2=O)cc1Cl,4%,-5%,9%,i,x,x
CN(C)c1ccc(/C=N/n2c(-c3ccccc3Br)n[nH]c2=S)cc1,-9%,25%,7%,i,3.5µM*,4%
CC(NC(=O)c1cc(F)ccc1F)c1nnc2n1CCN(Cc1cccs1)CC2 (configuration not stated),x,x,x,i,x,x
COc1ccccc1NC(=S)Nc1ccccn1,u,28%,-43%,i,1.6µM*,3.5µM*
O=[N+]([O-])c1cc2c(cc1/C=N/Nc1nc(Nc3ccccc3)nc(N3CCCCC3)n1)OCO2,-5%,-12%,-39%,i,3.2µM*,0%
C=CCN(c1ccccc1C(=O)NCC(=O)O)S(=O)(=O)c1ccccc1C,3%,3%,3%,i,-9%,0%
CCOC(=O)c1[nH]cnc1C(=O)Nc1ccc(C)cc1,54%,x,93%,i,13µM*,u
SMILES,TGFb SMAD3 inh,ATXN2 expr inh,HepG2 tox,S2 tox,RORg inh,VP16 counter
C[C@@H]1CN(Cc2ccc3c(c2)CN(C(=O)CN2CCOc4ccccc4C2)CCO3)C[C@H](C)O1,x,x,x,i,x,x
Cc1ccccc1Cn1cc(S(=O)(=O)c2ccc(C(C)C)cc2)c(=O)c2cc3c(cc21)OCO3,4%,2%,1%,i,x,x
Cc1nc(Cn2c3ccc(NC(=S)NC4CCCCC4)cc3c(=O)n2C)cs1,-12%,1%,-10%,i,x,x
COC(=O)CNC(c1ccccc1)c1cc(Br)ccc1NC(=O)CCN1CCOCC1 (configuration not stated),18µM*,x,22µM*,u,u,14µM*
O/N=C/c1ccc2cccc(O)c2n1,-15%,x,-35%,u,11µM*,u
Cc1oc(/C=N/NC(=O)CC2(C)OCCO2)cc1Br,12%,10%,11%,i,2%,3%
O=C1C(Nc2ccccc2)=CC(=O)c2ncccc21,x,x,x,x,3.2µM*,4.5µM*
Cc1ccccc1-n1c(-c2ccco2)n[nH]c1=S,0%,5%,15%,i,11µM*,u
Cc1sc2ncnc(NC3CCN(Cc4ccccc4)CC3)c2c1C,u,-30%,-22%,i,u,16µM*
COc1ccc(C(CCN2CCCC(C)C2)c2c(OC)cc(OC)c3c(-c4ccccc4)cc(=O)oc23)cc1 (configuration not stated),u,u,-44%,x,u,-24%
O=C1NC[C@@H](CCCCN2C[C@H](Cc3ccccc3)N(CC3CCCCC3)C(=O)C2=O)N(CC2CCCCC2)C1=O,x,-8%,x,14µM*,x,x
N#C/C(=C\c1ccc(F)cc1)C(=O)NCC1CCCO1 (configuration not stated),-9%,4%,-13%,i,x,x
Cc1cccc(N2CCN(C(=O)CS(=O)(=O)c3cccc4nsnc34)CC2)c1C,5%,3%,-10%,i,x,x
CCOC(=O)c1cccc(NC(=O)/C=C/c2cccc([N+](=O)[O-])c2)c1,2%,-14%,1%,i,u,4%
O=C(NC(=S)Nc1ccc(N2CCOCC2)cc1)c1cccs1,10%,x,-9%,i,2.8µM*,u
c1ccc2sc(NN=C3CCCCCC3)nc2c1,-11%,u,-24%,i,4µM*,u
Cc1cccc(NC(=O)NCc2cccnc2)c1C,-8%,7%,-8%,i,-1%,7%
Cc1ccc(C(=O)OCC(=O)c2cc(C)n(CC3CCCO3)c2C)cc1 (configuration not stated),-15%,55%,15%,i,u,3%[10 µM]
